Some test systems named below: OVCAR-8 ovarian; OVCAR-5 ovarian; OVCAR-4 ovarian; SK-OV-3 ovarian; IGROV1 ovarian; OVCAR-3 ovarian; HS 578T breast; NCI/ADR-RES ovarian; T-47D breast; BT-549 breast; SW-620 colon; MCF7 breast; HCT-116 colon; HCC-2998 colon; KM12 colon; MDA-MB-435 melanoma; RPMI-8226 leukemia.
Holding throughout (experiment): NCI-60 one-dose screen, 48 h (100 = growth as untreated, 0 = no growth, -100 = all killed)
A further test deals with SR leukemia. The following applies: 10 µM unless noted.

Each structure is given as a SMILES string. “And” between values parts separate entries of the source, which are not always exact repeats. Identical values can stand only once. The panel holds about 83,000 compounds, 20% with a hit somewhere; the sample as a whole holds those more often.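 Treatment: one concentration, 48 hours, 96-well format. Scoring: percent growth, with anything below 10 considered active.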 The source made the active and inactive calls.

As to `CC(C)Cc1ccc(C(C)C(=O)NCc2ccc(Cn3c(=O)sn(CCCI)c3=O)cc2)cc1` (stereo unspecified), the growth with SR leukemia was 56.4% (inactive) and 2.84% (active); in the test on OVCAR-8 ovarian (10 µM unless noted) it was 96.3% (inactive) and -30.2% (active); with OVCAR-5 ovarian (10 µM unless noted), 103% (inactive) and -58.1% (active); in the test with OVCAR-4 ovarian (10 µM unless noted) it was 84.9% (inactive) and -53.2% (active); in the test with SK-OV-3 ovarian (10 µM unless noted), 70.9% (inactive); in the test with IGROV1 ovarian (10 µM unless noted), 88.2% (inactive) and -82.1% (active). The growth with OVCAR-3 ovarian (10 µM unless noted) is 92.7% (inactive) and -86% (active); with HS 578T breast (10 µM unless noted), 92.1% (inactive) and -1.05% (active); in the test with NCI/ADR-RES ovarian (10 µM unless noted) it was 106% (inactive) and -18.5% (active); in the test with T-47D breast (10 µM unless noted) it was -49.3% (active); in the test with BT-549 breast (10 µM unless noted), 89.9% (inactive) and -81.9% (active); with SW-620 colon (10 µM unless noted) it was 66.5% (inactive) and -63.2% (active). The growth is 31.7% (inactive) and -61.4% (active) in the test with MCF7 breast (10 µM unless noted); 82% (inactive) and -72.9% (active) in the test with HCT-116 colon (10 µM unless noted); 91.5% (inactive) and -69.2% (active) with HCC-2998 colon (10 µM unless noted); 99.2% (inactive) and -36.7% (active) in the test with KM12 colon (10 µM unless noted).
In the case of `CN(Cc1ccccc1)Cc1ccccc1`, the growth with SR leukemia was 105% (inactive); in the test on OVCAR-8 ovarian (10 µM unless noted), 117% (inactive); in the test with OVCAR-5 ovarian (10 µM unless noted), 103% (inactive); with OVCAR-4 ovarian (10 µM unless noted) it was 113% (inactive); in the test with SK-OV-3 ovarian (10 µM unless noted) it was 113% (inactive); in the test on IGROV1 ovarian (10 µM unless noted) it was 99.4% (inactive). In addition, the growth is 106% (inactive) in the test with OVCAR-3 ovarian (10 µM unless noted); 108% (inactive) with HS 578T breast (10 µM unless noted); 102% (inactive) in the test on NCI/ADR-RES ovarian (10 µM unless noted); 92.8% (inactive) in the test with T-47D breast (10 µM unless noted); 105% (inactive) with MDA-MB-435 melanoma (10 µM unless noted); 112% (inactive) with SW-620 colon (10 µM unless noted). The growth in the test with MCF7 breast (10 µM unless noted) is 97.9% (inactive); with HCT-116 colon (10 µM unless noted) it was 103% (inactive); in the test with HCC-2998 colon (10 µM unless noted), 99.4% (inactive); in the test with KM12 colon (10 µM unless noted), 98.5% (inactive).
With `CCc1ccccc1-n1c(N)c(C#N)c(-c2ccc(OC)c(OC)c2)c(C#N)c1=O`, the growth in the test with RPMI-8226 leukemia (10 µM) is 112% (inactive); in the test on RPMI-8226 leukemia (100 µM), 87.7% (inactive); in the test with OVCAR-8 ovarian (10 µM) it was 109% (inactive); in the test on OVCAR-8 ovarian (100 µM), -24.4% (active); in the test with OVCAR-5 ovarian (10 µM), 107% (inactive); in the test with OVCAR-5 ovarian (100 µM), 48.6% (inactive). Moreover, the growth is 113% (inactive) in the test on OVCAR-4 ovarian (10 µM); 28% (inactive) with OVCAR-4 ovarian (100 µM); 111% (inactive) with SK-OV-3 ovarian (10 µM); -20.7% (active) in the test on SK-OV-3 ovarian (100 µM); 107% (inactive) in the test with IGROV1 ovarian (10 µM); 22.2% (inactive) in the test with IGROV1 ovarian (100 µM). Besides, the growth in the test with OVCAR-3 ovarian (10 µM) was 113% (inactive); with OVCAR-3 ovarian (100 µM), 13.4% (inactive); with HS 578T breast (10 µM), 116% (inactive); in the test on HS 578T breast (100 µM) it was 27.2% (inactive); in the test with NCI/ADR-RES ovarian (10 µM), 111% (inactive); with NCI/ADR-RES ovarian (100 µM), 22.1% (inactive). Moreover, the growth with T-47D breast (10 µM) was 102% (inactive); with T-47D breast (100 µM), 3.67% (active); with BT-549 breast (10 µM) it was 109% (inactive); in the test with BT-549 breast (100 µM), -17.8% (active); in the test on MDA-MB-435 melanoma (10 µM), 113% (inactive); with MDA-MB-435 melanoma (100 µM), 82.5% (inactive). For the same compound, the growth in the test on SW-620 colon (10 µM) is 116% (inactive); in the test with SW-620 colon (100 µM), 86.4% (inactive); with MCF7 breast (10 µM), 115% (inactive); in the test with MCF7 breast (100 µM) it was 10.4% (inactive); in the test on HCT-116 colon (10 µM), 110% (inactive); in the test with HCT-116 colon (100 µM) it was 27.8% (inactive). The growth with HCC-2998 colon (10 µM) was 122% (inactive); in the test on HCC-2998 colon (100 µM) it was 79.6% (inactive); in the test with KM12 colon (10 µM), 99.3% (inactive); in the test on KM12 colon (100 µM), 45.6% (inactive).
Regarding `C[N+](C)(C)CN1C(=O)c2ccccc2C1=O`, the growth with SR leukemia was 83.8% (inactive); in the test with OVCAR-8 ovarian (10 µM unless noted), 97.4% (inactive); in the test with OVCAR-5 ovarian (10 µM unless noted), 105% (inactive); in the test on OVCAR-4 ovarian (10 µM unless noted) it was 101% (inactive); in the test with SK-OV-3 ovarian (10 µM unless noted) it was 98.1% (inactive); with OVCAR-3 ovarian (10 µM unless noted), 109% (inactive). The growth is 103% (inactive) in the test with HS 578T breast (10 µM unless noted); 112% (inactive) in the test with NCI/ADR-RES ovarian (10 µM unless noted); 96.5% (inactive) in the test with T-47D breast (10 µM unless noted); 98.6% (inactive) with BT-549 breast (10 µM unless noted); 97.6% (inactive) in the test on MDA-MB-435 melanoma (10 µM unless noted); 107% (inactive) in the test on SW-620 colon (10 µM unless noted). In addition, the growth in the test on MCF7 breast (10 µM unless noted) was 92.7% (inactive); with HCC-2998 colon (10 µM unless noted), 108% (inactive); in the test on KM12 colon (10 µM unless noted), 111% (inactive).

Values taken from PubChem BioAssay (NCI).
